High-throughput results as filed in PubChem.
The full list was thinned out, with hits kept by preference.
Dicer processing = blocks human Dicer maturation of pre-miR-21. Q9UPY3. AID 1347074. z-score at 25 µM. cat-ELCCA pre-miR-21 Dicer processing, chemiluminescence; stronger effect = higher value. 47,000 tested, 6% active; in the data active = z-score above about 3, passing the limit was not always enough;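 also: plate controls were vehicle for no effect and no enzyme for full effect; higher signal means more uncleaved substrate so more Dicer inhibition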
Target sequence (Q9UPY3 whole entry, looked up): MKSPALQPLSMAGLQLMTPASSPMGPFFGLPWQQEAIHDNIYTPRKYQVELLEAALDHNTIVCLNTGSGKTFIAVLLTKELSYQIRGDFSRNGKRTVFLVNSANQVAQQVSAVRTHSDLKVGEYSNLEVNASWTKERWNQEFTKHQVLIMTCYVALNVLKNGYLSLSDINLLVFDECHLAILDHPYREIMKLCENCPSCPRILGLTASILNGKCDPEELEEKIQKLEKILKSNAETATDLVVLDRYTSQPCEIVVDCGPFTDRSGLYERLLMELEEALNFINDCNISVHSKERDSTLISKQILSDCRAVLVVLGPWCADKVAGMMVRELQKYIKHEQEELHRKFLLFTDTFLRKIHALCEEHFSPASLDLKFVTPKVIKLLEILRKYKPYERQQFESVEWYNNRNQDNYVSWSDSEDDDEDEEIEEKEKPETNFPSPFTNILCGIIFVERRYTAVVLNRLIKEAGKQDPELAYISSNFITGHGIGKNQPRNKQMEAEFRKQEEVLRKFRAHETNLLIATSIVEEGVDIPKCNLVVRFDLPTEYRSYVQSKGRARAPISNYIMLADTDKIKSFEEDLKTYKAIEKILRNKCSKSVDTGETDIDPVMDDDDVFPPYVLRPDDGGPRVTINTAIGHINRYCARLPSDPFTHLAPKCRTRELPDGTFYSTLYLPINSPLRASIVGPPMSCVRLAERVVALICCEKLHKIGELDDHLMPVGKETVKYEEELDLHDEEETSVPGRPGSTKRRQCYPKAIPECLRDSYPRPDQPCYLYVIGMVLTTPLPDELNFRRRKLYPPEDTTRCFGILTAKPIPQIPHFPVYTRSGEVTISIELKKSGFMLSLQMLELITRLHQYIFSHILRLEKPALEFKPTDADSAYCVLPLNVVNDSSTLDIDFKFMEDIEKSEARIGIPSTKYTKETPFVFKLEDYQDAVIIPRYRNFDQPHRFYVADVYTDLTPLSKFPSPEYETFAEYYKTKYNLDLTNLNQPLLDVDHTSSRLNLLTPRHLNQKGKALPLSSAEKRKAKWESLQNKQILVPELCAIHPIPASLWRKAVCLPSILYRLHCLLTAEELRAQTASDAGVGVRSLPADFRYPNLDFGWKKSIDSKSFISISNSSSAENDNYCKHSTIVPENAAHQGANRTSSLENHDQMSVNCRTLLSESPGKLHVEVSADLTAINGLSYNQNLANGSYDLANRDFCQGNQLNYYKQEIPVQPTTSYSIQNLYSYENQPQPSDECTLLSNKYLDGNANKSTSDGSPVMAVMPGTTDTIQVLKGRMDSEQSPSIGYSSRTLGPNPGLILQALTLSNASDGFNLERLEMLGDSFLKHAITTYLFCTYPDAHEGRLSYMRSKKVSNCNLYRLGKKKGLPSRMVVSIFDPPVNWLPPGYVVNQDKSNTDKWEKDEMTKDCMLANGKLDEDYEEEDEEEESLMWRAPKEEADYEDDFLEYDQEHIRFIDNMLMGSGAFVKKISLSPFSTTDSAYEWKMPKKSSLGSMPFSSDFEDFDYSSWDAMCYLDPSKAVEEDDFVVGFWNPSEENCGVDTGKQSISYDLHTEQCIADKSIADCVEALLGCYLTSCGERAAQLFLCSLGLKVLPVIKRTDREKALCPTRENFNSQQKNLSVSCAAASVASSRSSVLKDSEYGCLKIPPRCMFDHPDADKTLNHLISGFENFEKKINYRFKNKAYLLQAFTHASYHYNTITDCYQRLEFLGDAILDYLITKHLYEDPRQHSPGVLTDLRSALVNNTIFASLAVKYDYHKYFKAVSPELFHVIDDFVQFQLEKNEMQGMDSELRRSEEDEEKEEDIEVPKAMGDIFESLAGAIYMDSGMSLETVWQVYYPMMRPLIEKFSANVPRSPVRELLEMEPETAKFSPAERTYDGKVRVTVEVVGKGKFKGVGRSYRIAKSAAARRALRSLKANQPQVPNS
* hit, by the source's call.

SMILES	Dicer processing
O=C(N/N=C/c1cccc2ccccc12)N/N=C/c1cccc2ccccc12	0.7
COc1ccc(Br)cc1C1SCCN1S(=O)(=O)c1cccc(C)c1 (stereo unspecified)	2.94
O=C(NCc1ccc2c(c1)OCO2)C(C(=O)c1ccc(F)cc1)n1ccccc1=O (stereo unspecified)	-1.26
Cc1cc2nc(NC3=NCN(Cc4ccc5c(c4)OCO5)CN3)nc(C)c2cc1C	3.21*
C=CCN1C(=O)C2(/C(=C(/O)c3ccc(C)cc3)C(=O)C(=O)N2CCCN(C)C)c2ccccc21 (stereo unspecified)	1.6
Brc1ccc2c(c1)CN(C1CCCCC1)CO2	1.49
CCOc1ccc(S(=O)(=O)N2CCSC2c2cc(OC)ccc2OC)cc1 (stereo unspecified)	4.81*
Cc1csc(SCCCCCCC(=O)O)n1	-0.37
COc1ccc(C2=NN(C(=O)CCCC(=O)O)C(c3ccc(F)cc3)C2)cc1OC (stereo unspecified)	3.78*
CCOC(=O)C1=C(C)NC2=C(C(=O)c3ccccc32)C1c1ccccc1 (stereo unspecified)	-0.36
Cc1cccc(C)c1NC(=O)CSc1c(Cl)cccc1[N+](=O)[O-]	-0.4
C=CCOC(=O)C1=C(C)NC2=C(C(=O)CC(C)(C)C2)C1c1ccccc1OC(C)C (stereo unspecified)	4.16
c1ccc(-c2cn3nc(-c4cccs4)sc3n2)cc1	-0.1
COc1ccc(C2CC(=O)c3cnc(N4CCN(Cc5ccc6c(c5)OCO6)CC4)nc3C2)cc1 (stereo unspecified)	1
COc1cc(C2N3CC4(C)CN2CC(C)(C3)C4=O)ccc1O (stereo unspecified)	0.39
O=C(CCSc1nnc(NC(=O)Cn2c(=O)sc3ccccc32)s1)Nc1ccccc1	2.26
COc1ccc(C2Nc3ccc(C)cc3-c3cc(C)nn32)cc1OC (stereo unspecified)	2.69
Clc1ccc(Nc2nc(-c3ccncc3)cs2)cc1	5.61*
NS(=O)(=O)c1ccc(Nc2nc(-c3cccnc3)cs2)cc1	1.37
CSc1sc(C(=O)O)c2c1S(=O)(=O)N(C)c1ccsc1-2	-0.85
C#CC1(NS(=O)(=O)c2ccc(C(=O)OCC)cc2)CCCCC1	-0.68
Cc1[nH]c(=S)[nH]c(=O)c1CCC(C)C	1.23
Nc1c(C(=O)c2ccc(Oc3ccccc3)cc2)oc2ccccc12	3.77*
Cc1ccc(NNC(=O)CCc2ccccc2)cc1Cl	-0.78
CSC(=NC#N)S/C=C/C(=O)c1cccc(Br)c1	-2.23
SMILES	Dicer processing
CCOc1cc(C2Nc3ccccc3NC3=C2C(=O)CC(c2ccccc2)C3)cc(Cl)c1O (stereo unspecified)	1.14
COC(=O)c1ccc(C2c3c(oc4ccccc4c3=O)C(=O)N2c2ccccn2)cc1 (stereo unspecified)	1.59
CCOC(=O)CNC(=O)c1cccnc1Sc1ccc(C)cc1	5.16
O=C(OCc1ccccc1)C1=NNC2C(=O)N(c3ccc(Br)cc3)C(=O)C12 (stereo unspecified)	3.55*
CCOc1cc(C2C(C(=O)OC(C)C)=C(C)NC3=C2C(=O)CC(c2ccccc2)C3)ccc1O (stereo unspecified)	10.6*
CC(C)Oc1ccccc1Nc1ncnc2ccccc12	15.8
O=C1CSC2=NC3=C(CCc4ccccc43)C(c3ccccc3)N12 (stereo unspecified)	-1.45
COc1ccc(NC(=O)CC(C)(C)CC(=O)O)cc1OC	-2.91
CNC(=S)N/N=C/c1ccc(Cl)c(Cl)c1	0.07
CN(C)c1ccc(NC(=O)c2cccs2)cc1	3.25*
C[C@@H](NCCc1ccc(O)cc1)[C@@H](O)c1ccc(O)cc1	9.66*
Cc1onc(-c2c(Cl)cccc2Cl)c1-c1noc(CSc2ccccn2)n1	-1.74
CC(C)(C)NC(=O)NNC(=O)c1sccc1OCc1ncc(C(F)(F)F)cc1Cl	-1.08
C=CCC(C)(CC=C)NS(=O)(=O)c1ccc(C)cc1	1.11
N/C(=N\C(=O)N1CCOCC1)c1ccccc1	-0.12
CCOC(=O)N1CCc2c(sc3[nH]c(=O)n(-c4ccc(C)cc4)c(=O)c23)C1	-0.56
Cc1ccc(OCC(=O)Nc2sc3c(c2C(N)=O)CCC3)c(C(C)(C)C)c1	-0.49
COc1ccc(C2CC(=O)C3=C(C2)Nc2ccccc2NC3c2ccccc2OC(C)C)cc1OC (stereo unspecified)	0
COc1ccc(/C(O)=C2\C(=O)C(=O)N(CCN3CCOCC3)C2c2ccc(F)cc2)cc1 (stereo unspecified)	3.24*
CCOC(=O)C1CCCN(C(=O)c2ccc(Cl)cc2Cl)C1 (stereo unspecified)	-2.11
Cc1ccc(-c2nc(=O)c3ccccc3o2)cc1	1.55
CC(C)NC(=O)CCSc1nc(-c2ccco2)cc(C(F)(F)F)n1	0.98
O=C(NNC(=O)C(Cl)Cl)c1sccc1-n1cccc1	0.96
Cc1cnn2c3c(cnc12)C(=O)c1ccccc1-3	0.42
CC(C(=O)NNC(=O)C1CC1)n1nnc(-c2cc(C(F)(F)F)cc(C(F)(F)F)c2)n1 (stereo unspecified)	-5.93
SMILES	Dicer processing
C=CCn1c(SCC(=O)Nc2c(C#N)cnn2-c2ccccc2)nnc1-c1ccco1	2
COc1ccc(C2CC(=O)C3=C(C2)Nc2ccccc2NC3c2ccc(SC)cc2)cc1OC (stereo unspecified)	5.24*
NC(=S)N/N=C1\CCOc2ccc3ccccc3c21	-0.98
Cc1ccc(C(=O)/C=C/Nc2ccc(Cl)cc2Cl)cc1	-0.3
COc1ccc(-c2nc(-c3ccc(Cl)cc3)no2)cc1OC	8.91
FC(F)(F)c1cc(-c2cccnc2)nc2c(-c3ccc(Cl)cc3)cnn12	-0.12
CCNc1nc(-c2ccc(Cl)cc2)c(-c2ccc(C)cc2)s1	-2.2
O=C(O)CN1C(=O)c2cccc3cc([N+](=O)[O-])cc(c23)C1=O	2.92
CCn1c2c(c(=O)[nH]c1=O)C(c1cccc3ccccc13)C1=C(N2)c2ccccc2C1=O (stereo unspecified)	3.38*
CC(C)(C)c1ccc(S(=O)(=O)Nc2ccc(O)c(Cl)c2)cc1	2.33
COC(=O)c1c(C)nc(C)c2c(=O)oc3ccccc3c12	0.08
COc1ccc(C2Oc3c(OC)cccc3C3CC(c4ccccc4O)=NN32)cc1 (stereo unspecified)	1.41
CC(C)N(Cc1ccc(N(C)C)cc1)S(=O)(=O)c1cccc(C(F)(F)F)c1	0.47
CCOC(=O)c1[nH]c(C)c(C(C)=O)c1C	-1
CCOC(=O)CSc1nnc(-c2ccc(C)cc2)o1	2.81
Cc1nnc2n1NC(c1ccc(F)cc1)C(C(=O)Nc1ccc(Br)cc1)S2 (stereo unspecified)	0.61
O=S(=O)(c1cc(C(F)(F)F)cc(C(F)(F)F)c1)N1CCc2c([nH]c3ccccc23)C1C(F)(F)F (stereo unspecified)	3.52*
N#Cc1ccc(CNC(=O)Nc2ccc(-c3ccccc3)s2)cc1	0.08
Cc1nc(N2CCCC2)ncc1S(=O)(=O)c1ccc(Cl)cc1	10.7
O=C1CC(Nc2ccccc2)C(=O)N1c1ccc(N2CCOCC2)cc1 (stereo unspecified)	-0.25
Nc1ccc2oc(-c3ccccc3F)nc2c1	2.31
CCOC(=O)c1cc(C)nn1-c1nc2ccc(Cl)cc2s1	2.52
Cc1ccc(/C=C/c2nn3c(-c4ccco4)nnc3s2)cc1C	2.21
Cc1cc(NC(=O)CC2(CC(=O)O)CCCC2)n(C)n1	3.42*
O=C(Nc1cccc(NC(=O)c2c(F)cccc2F)n1)c1c(F)cccc1F	-0.22
SMILES	Dicer processing
CCOC(=O)C1C(=O)CC(C)(O)C(C(=O)OCC)C1c1ccc(Cl)cc1 (stereo unspecified)	-0.81
OC(CN1CCCC1)Cn1c2ccc(Cl)cc2c2cc(Cl)ccc21 (stereo unspecified)	0.68
COc1ccc(-c2nc3n(n2)C(c2ccc4c(c2)OCO4)C2=C(CC(C)(C)CC2=O)N3)cc1OC (stereo unspecified)	3.04*
CCOC(=O)/C(C#N)=C/Nc1cc(C)on1	-1.07
OC[C@H]1O[C@@H](Oc2ccccc2)[C@H](O)[C@@H](O)[C@@H]1O	1.69
Cc1cc2n(n1)C(c1cccc(O)c1O)Nc1ccccc1-2 (stereo unspecified)	20.9*
O=C(NNS(=O)(=O)c1ccc(-c2ccccn2)s1)Nc1cccc(Cl)c1	4.04*
COc1ccc(-c2noc(-c3cc(C)cc(C)c3)n2)cc1	-0.05
COc1ccccc1C1CCN(C(=O)CSc2nnc(NC(=O)c3ccccc3)s2)CC1	0.94
COC(=O)CSc1nc2sc3c(c2c(=O)n1-c1ccc(OC)cc1)CCCC3	24.1
COc1ccccc1N1CCN(C(=O)C(C)Oc2ccnc3c(C)ccc(C)c23)CC1 (stereo unspecified)	3.65*
